Experimental data published in the supplement of paper PMC10849652.
Targets with a hit are over-represented here; the source holds about 7,900 in all. About 0.6% of all pairs of compound and target were hits.

Compound: C[C@@H]1COCCN1C2=NC(=NC(=C2)C3(CC3)S(=O)(=O)C)C4=C5C=CNC5=CC=C4
Assay: log2 fold change, soluble protein after heating vs DMSO (PISA); higher = thermal stabilisation; K562 cells, 10 uM, 30 min; active = over 0.2 and 3.5 SD of the protein, either way, in both replicates (recomputed)
How it was run: (§1)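 K562 cells at 2×10^6 cells/mL were exposed to 10 μM compound for 30 min, then aliquots were heated for 3 min across 48°C-58°C, pooled, and extracted in PBS containing 0.5% NP-40 at 4°C. The supernatant after 21,000xg for 90 min was taken as soluble protein and measured by TMTpro 16plex LC-MS/MS with channel sums equalised. Thermal stability is reported relative to control samples, with values from duplicates. Fold changes are given on a log2 scale.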

Chain of UniProt Q9P287 (Q9P287 whole entry, looked up): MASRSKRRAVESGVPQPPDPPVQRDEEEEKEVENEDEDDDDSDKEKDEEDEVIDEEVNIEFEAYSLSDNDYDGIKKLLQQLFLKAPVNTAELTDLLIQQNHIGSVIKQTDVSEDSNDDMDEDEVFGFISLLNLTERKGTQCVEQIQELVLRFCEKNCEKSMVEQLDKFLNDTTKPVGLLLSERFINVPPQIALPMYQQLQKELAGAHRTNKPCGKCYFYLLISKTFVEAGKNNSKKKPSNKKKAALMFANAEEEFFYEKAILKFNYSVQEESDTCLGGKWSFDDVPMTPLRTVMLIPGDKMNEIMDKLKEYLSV
Chain of UniProt Q9NP58 (Q9NP58 whole entry, looked up): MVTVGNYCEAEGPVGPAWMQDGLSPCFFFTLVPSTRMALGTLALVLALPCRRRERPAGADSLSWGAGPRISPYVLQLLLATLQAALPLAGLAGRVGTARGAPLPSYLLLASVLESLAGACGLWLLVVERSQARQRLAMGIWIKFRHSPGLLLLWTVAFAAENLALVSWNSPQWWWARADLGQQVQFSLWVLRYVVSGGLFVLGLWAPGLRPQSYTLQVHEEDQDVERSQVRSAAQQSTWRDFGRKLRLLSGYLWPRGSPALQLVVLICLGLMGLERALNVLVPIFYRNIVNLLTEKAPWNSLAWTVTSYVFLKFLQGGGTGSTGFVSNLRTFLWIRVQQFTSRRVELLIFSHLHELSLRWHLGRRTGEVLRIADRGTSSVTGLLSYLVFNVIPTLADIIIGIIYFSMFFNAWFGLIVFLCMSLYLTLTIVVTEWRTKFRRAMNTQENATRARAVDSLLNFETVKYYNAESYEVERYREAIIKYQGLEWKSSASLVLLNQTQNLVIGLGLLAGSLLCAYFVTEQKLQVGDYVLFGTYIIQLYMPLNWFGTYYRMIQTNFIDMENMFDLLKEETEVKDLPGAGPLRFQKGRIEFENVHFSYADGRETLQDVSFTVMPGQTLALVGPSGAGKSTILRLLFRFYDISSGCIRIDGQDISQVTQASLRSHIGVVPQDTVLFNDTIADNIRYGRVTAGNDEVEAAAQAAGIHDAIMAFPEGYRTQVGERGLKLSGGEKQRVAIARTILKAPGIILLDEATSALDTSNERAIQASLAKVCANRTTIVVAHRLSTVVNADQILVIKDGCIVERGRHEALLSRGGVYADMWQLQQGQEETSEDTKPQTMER
Chain of UniProt O60566 (O60566 whole entry, looked up): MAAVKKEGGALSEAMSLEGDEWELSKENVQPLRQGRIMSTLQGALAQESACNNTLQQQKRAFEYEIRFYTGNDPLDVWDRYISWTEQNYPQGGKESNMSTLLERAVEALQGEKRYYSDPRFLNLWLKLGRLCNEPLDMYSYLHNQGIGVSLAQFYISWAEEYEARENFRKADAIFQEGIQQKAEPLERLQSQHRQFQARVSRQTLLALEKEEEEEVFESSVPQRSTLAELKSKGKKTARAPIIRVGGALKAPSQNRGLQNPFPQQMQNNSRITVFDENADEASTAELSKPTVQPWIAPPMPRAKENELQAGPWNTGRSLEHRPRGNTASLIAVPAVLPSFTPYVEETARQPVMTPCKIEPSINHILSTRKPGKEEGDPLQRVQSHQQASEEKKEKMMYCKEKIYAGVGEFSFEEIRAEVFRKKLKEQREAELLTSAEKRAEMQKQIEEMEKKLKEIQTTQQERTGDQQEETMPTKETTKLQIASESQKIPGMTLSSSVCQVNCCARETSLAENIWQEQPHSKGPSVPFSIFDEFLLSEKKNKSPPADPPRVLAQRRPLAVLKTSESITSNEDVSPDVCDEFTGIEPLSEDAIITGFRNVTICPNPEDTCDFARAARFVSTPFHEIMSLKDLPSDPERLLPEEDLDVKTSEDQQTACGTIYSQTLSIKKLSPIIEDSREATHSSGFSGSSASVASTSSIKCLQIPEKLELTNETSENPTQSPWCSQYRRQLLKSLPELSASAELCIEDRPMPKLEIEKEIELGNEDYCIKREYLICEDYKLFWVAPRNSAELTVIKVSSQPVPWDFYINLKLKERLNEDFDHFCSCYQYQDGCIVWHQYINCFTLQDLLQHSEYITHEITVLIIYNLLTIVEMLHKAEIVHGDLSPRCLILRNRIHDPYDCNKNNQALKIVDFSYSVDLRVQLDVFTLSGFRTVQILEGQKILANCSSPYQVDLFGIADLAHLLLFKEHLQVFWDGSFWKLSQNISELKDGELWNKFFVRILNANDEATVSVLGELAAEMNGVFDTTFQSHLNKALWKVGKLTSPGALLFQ
Chain of UniProt O43823 (O43823 whole entry, looked up): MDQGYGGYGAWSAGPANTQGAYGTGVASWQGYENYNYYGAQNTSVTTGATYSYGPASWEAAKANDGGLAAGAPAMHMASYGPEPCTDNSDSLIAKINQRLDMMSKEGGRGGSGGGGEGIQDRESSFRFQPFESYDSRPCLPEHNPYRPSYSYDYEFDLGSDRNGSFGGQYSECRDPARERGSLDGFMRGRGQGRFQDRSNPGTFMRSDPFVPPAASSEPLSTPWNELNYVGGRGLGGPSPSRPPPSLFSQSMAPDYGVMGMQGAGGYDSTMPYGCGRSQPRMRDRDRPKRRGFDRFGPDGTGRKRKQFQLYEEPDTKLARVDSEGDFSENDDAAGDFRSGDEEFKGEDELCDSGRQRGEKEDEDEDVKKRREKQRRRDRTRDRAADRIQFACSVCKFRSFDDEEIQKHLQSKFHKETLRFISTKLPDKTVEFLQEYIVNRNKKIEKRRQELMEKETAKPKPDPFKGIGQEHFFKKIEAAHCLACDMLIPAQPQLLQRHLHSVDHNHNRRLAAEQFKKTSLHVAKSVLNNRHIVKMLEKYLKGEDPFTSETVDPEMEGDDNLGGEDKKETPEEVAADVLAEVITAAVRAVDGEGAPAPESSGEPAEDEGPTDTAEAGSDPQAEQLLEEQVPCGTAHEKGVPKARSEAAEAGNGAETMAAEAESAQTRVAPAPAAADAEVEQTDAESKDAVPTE
Chain of UniProt Q13685 (Q13685 whole entry, looked up): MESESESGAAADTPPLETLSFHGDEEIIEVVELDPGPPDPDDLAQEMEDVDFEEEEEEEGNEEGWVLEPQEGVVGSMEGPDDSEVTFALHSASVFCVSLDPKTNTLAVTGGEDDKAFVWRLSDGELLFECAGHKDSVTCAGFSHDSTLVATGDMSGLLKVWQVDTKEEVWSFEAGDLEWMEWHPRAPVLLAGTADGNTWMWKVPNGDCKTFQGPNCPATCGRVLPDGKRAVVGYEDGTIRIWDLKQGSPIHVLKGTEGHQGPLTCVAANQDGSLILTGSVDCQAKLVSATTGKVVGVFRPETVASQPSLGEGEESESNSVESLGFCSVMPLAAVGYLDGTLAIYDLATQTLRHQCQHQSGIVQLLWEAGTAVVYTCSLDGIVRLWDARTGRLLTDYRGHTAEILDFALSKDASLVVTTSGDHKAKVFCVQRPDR
Chain of UniProt Q9NX38 (Q9NX38 whole entry, looked up): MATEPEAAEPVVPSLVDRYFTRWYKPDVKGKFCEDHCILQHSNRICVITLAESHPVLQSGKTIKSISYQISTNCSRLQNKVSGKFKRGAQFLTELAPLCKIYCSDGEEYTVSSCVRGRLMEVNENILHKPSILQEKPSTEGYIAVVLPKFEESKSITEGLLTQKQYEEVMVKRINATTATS
Chain of UniProt Q9Y4P1 (Q9Y4P1 whole entry, looked up): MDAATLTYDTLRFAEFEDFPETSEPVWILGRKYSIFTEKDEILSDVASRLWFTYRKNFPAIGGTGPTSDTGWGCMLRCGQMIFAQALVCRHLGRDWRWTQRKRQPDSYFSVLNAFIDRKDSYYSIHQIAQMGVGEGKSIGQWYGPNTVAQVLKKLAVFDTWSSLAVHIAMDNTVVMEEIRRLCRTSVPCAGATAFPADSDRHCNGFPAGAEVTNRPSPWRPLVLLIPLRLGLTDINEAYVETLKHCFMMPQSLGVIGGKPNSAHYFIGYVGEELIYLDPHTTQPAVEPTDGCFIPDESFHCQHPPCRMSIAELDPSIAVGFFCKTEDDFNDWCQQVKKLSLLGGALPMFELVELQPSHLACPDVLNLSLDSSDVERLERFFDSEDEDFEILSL
Chain of UniProt Q9H845 (Q9H845 whole entry, looked up): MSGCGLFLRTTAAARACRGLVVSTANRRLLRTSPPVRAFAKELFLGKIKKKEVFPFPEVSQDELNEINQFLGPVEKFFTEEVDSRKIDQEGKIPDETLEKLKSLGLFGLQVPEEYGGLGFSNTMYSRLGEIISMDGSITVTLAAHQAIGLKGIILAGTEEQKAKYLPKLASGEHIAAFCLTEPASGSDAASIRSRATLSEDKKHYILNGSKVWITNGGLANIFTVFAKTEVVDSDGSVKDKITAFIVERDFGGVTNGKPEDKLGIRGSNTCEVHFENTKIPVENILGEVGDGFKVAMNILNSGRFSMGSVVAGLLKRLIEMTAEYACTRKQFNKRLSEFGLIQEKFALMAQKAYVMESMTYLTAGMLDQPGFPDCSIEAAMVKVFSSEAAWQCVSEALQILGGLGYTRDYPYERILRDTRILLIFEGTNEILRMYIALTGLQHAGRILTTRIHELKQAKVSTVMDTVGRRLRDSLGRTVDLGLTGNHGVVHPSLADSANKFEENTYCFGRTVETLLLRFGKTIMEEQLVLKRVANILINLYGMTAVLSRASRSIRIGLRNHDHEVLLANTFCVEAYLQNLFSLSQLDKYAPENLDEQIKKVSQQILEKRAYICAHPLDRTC
Chain of UniProt Q9NWB6 (Q9NWB6 whole entry, looked up): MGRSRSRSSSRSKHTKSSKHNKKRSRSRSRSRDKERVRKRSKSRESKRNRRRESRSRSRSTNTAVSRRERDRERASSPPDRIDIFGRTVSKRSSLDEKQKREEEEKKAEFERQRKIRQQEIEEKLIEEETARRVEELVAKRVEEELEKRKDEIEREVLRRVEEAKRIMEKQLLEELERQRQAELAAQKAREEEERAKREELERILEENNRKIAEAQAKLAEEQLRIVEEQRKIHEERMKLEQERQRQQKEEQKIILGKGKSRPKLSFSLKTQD
Chain of UniProt P55957 (P55957 whole entry, looked up): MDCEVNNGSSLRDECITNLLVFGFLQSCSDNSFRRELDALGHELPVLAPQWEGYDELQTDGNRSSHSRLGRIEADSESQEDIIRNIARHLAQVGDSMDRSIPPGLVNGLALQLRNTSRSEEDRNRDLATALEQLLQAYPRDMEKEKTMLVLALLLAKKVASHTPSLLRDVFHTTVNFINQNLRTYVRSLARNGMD

log2 fold change, active:
BID isoform 2 (UniProt P55957) 0.409

log2 fold change, inactive:
AAMP (UniProt Q13685) -0.007, AKAP8 (UniProt O43823) 0.077, ABITRAM (UniProt Q9NX38) 0.1, ARL6IP4 (UniProt Q66PJ3) 0.036, ATP6V1H (UniProt Q9UI12) 0.019, B4GALT1 (UniProt P15291) -0.031, ASNS (UniProt P08243) 0.044, BCCIP (UniProt Q9P287) -0.044, BUB1B isoform 3 (UniProt O60566) 0.013, ATP9B (UniProt O43861) -0.066, ATP2A3 isoform 2 (UniProt Q93084) -0.048, ACAD9 (UniProt Q9H845) 0.021, BRD8 (UniProt Q9H0E9) 0.018, AGPAT5 (UniProt Q9NUQ2) 0.151, AIP (UniProt O00170) 0.075, ACADVL isoform 3 (UniProt P49748) 0.078, BCL9L (UniProt Q86UU0) 0.018, ARFGAP2 (UniProt Q8N6H7) 0.062, AHSA1 (UniProt O95433) 0.058, ANKRD29 (UniProt Q8N6D5) 0.042, BRAP (UniProt Q7Z569) 0.008, BCCIP isoform 2 (UniProt Q9P287) 0, ACP2 (UniProt P11117) 0.017, B4GALNT1 (UniProt Q00973) -0.003, ACIN1 (UniProt Q9UKV3) 0.068, BCLAF1 (UniProt Q9NYF8) 0.089, ABCA3 (UniProt Q99758) 0.174, ATP5IF1 (UniProt Q9UII2) -0.006, AGO1 (UniProt Q9UL18) -0.007, ADH5 (UniProt P11766) 0.032, ARGLU1 (UniProt Q9NWB6) -0.039, ABCB6 (UniProt Q9NP58) 0.093, ARFIP1 (UniProt P53367) 0.026, ATG4B isoform 2 (UniProt Q9Y4P1) 0.056

Compound: C[C@H](C1=CC=C(C=C1)C(=O)NC2=C3C=CNC3=NC=C2)N
Assay: as above
How it was run: as §1

log2 fold change, active:
BCLAF1 (UniProt Q9NYF8) -0.438

log2 fold change, inactive:
AAMP (UniProt Q13685) -0.006, AKAP8 (UniProt O43823) 0.062, ABITRAM (UniProt Q9NX38) -0.011, ARL6IP4 (UniProt Q66PJ3) -0.093, ATP6V1H (UniProt Q9UI12) 0.003, B4GALT1 (UniProt P15291) -0.124, ASNS (UniProt P08243) -0.045, BCCIP (UniProt Q9P287) 0.074, BUB1B isoform 3 (UniProt O60566) 0.083, ATP9B (UniProt O43861) -0.098, ATP2A3 isoform 2 (UniProt Q93084) -0.022, ACAD9 (UniProt Q9H845) -0.061, BRD8 (UniProt Q9H0E9) 0.06, AGPAT5 (UniProt Q9NUQ2) -0.014, AIP (UniProt O00170) -0.055, ACADVL isoform 3 (UniProt P49748) -0.058, BID isoform 2 (UniProt P55957) -0.019, BCL9L (UniProt Q86UU0) -0.002, ARFGAP2 (UniProt Q8N6H7) 0.007, AHSA1 (UniProt O95433) -0.026, ANKRD29 (UniProt Q8N6D5) -0.043, BRAP (UniProt Q7Z569) -0.01, BCCIP isoform 2 (UniProt Q9P287) 0.062, ACP2 (UniProt P11117) -0.016, B4GALNT1 (UniProt Q00973) -0.019, ACIN1 (UniProt Q9UKV3) -0.12, ABCA3 (UniProt Q99758) 0.073, ATP5IF1 (UniProt Q9UII2) 0.018, AGO1 (UniProt Q9UL18) 0.006, ADH5 (UniProt P11766) -0.033, ARGLU1 (UniProt Q9NWB6) -0.344, ABCB6 (UniProt Q9NP58) -0.057, ARFIP1 (UniProt P53367) -0.061, ATG4B isoform 2 (UniProt Q9Y4P1) -0.004
